Assay results reported in publication PMC5540273 (PLoS ONE, 2017).

These compounds were tested on SRMS. Details: concentration: 1 μM, replicates: in singlicate; n = 1.
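Also: KINOMEscan kinase panel screen.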

| SMILES | %Inh [%] |
| --- | --- |
| Cc1ccc(F)c(C(=O)Nc2cccc(-c3nn4ccccc4c3-c3ccnc(Nc4cccc(F)c4)n3)c2)c1F [GSK361061] | 44 |
| Cl.Cl.NCC(NC(=O)c1cc(-c2ccccc2)c(-c2ccnc3[nH]ccc23)s1)c1ccccc1 (stereo not drawn) [GSK1321561] | 0 |
| Cc1cccc(Nc2nc(N[C@H]3CCNC3)ncc2C(N)=O)c1.Cl [GSK2197149] | 0 |
| COc1cccc(C2=C(Nc3ccc(Cl)c(C(=O)O)c3)C(=O)NC2=O)c1 [SB-390769] | 100 |
| O=C(Nc1cccc(-c2nn3ccccc3c2-c2ccnc(Nc3cccc(F)c3)n2)c1)c1c(F)ccc(F)c1Cl [GSK357952] | 28 |
| COc1cccc(NC(=O)NC2CCN(c3ccnc(Nc4cc(OC)c(OC)c(OC)c4)n3)C2)c1 (stereo not drawn) [GSK1379763] | 0 |
| O=c1[nH]cc(-c2ccc(N3CCOCC3)cc2)c2sc(-c3cn[nH]c3)cc12 [GSK2276055] | 8 |
| CC(C)(C)c1ccc2nccc(Nc3cccc(O)c3)c2c1 [GW856795] | 0 |
| COc1ccc(Nc2nccc(N3CCC(NC(=O)Nc4cccc(OC)c4)C3)n2)cc1 (stereo not drawn) [GSK1379742] | 0 |
| CCS(=O)(=O)c1ccc(OC)c(Nc2nccc(-c3c(-c4cccc(NC(=O)c5c(F)cccc5F)c4)nn4ncccc34)n2)c1 [GSK326180] | 99.3 |
| CC(C)c1nc(-c2cccc(NS(=O)(=O)c3c(F)cccc3F)c2F)c(-c2ccnc(Nc3ccc(N4CCOCC4)nc3)n2)s1 [GSK2008607] | 99.5 |
| Fc1ccc(-c2ncn(C3CCNCC3)c2-c2ccnc(Oc3ccc(-c4ccccc4)cc3)n2)cc1 [SB-245391] | 3 |
| O=C(Nc1n[nH]c2cc(-c3ccoc3)ccc12)C1CC1 [SB-738481] | 19 |
| Nc1ncc(-c2cccnc2)c2scc(-c3ccc4c(c3)CCN4C(=O)Cc3ccccc3)c12 [GSK683281] | 8 |
| Nc1ncc(-c2ccc3nccc(-c4ccncc4)c3c2)cc1S(=O)(=O)N1CCOCC1 [GSK1627798] | 0 |
| C[C@@H]1CC[C@@H](C(=O)Nc2ccccc2)CN1c1cc(-c2ccc3c(N)n[nH]c3c2)nc(N)n1 [GSK2286062] | 0 |
| Cn1cc(-c2ccc3c(c2)CCN3C(=O)Cc2cccc(F)c2)c2c(N)ncnc21 [GSK2603358] | 0 |
| Cc1ccc(C(=O)N2CC[C@@H](O)C2)cc1-n1c(C)cc(OCc2ccc(F)cc2F)c(Br)c1=O | 0 |
| CN1CCN(Cc2cccc(-c3ccc4c(Nc5ccc(Oc6ccccc6)cc5)ccnc4c3)c2)CC1 [GW578342] | 97.1 |
| CN(C)S(=O)(=O)c1cc(-c2ccc3nccc(-c4cccc(S(N)(=O)=O)c4)c3c2)cnc1N [GSK1669921] | 0 |
| COc1cc(Nc2nccc(-c3c(-c4cccc(NC(=O)c5c(F)cccc5F)c4)nn4ncccc34)n2)cc(OC)c1OC [GSK327238] | 98.5 |
| COCCOCCOc1cc2ncc3c4ccc(C#N)cc4[nH]c3c2cc1OC | 0 |
| Cc1ccc(C(=O)Nc2ccc(Nc3ccnc4cc(-c5nccs5)ccc34)cc2O)cc1.Cl [GW494702] | 89 |
| CC(=O)N1CCN(c2ccc(Nc3nccc(-c4sc(C(C)C)nc4-c4cccc(NS(=O)(=O)c5cccc(Cl)c5)c4)n3)cn2)CC1 [GSK1660437] | 98.3 |
| COc1cccc(C(=O)Nc2cccc(Oc3ccc4nc(NC(=O)C5CC5)cn4n3)c2)c1 | 20 |
| Cc1cccc(NC(=O)Nc2ccc(Oc3ncnc4ccn(C)c34)cc2)c1 | 0 |
| Cc1ccc(S(=O)(=O)Nc2ccc(Nc3nccc(Nc4cccc5[nH]ncc45)n3)cc2)cc1 [GSK581271] | 0 |
| O=C(Nc1ccccc1F)NC1CCN(c2ccnc(Nc3ccc(F)cc3)n2)CC1 [GSK1379800] | 0 |
| Nc1n[nH]c2cnc(-c3ccccc3)cc12 [SB-642124] | 0 |
| c1ccc(-c2n[nH]cc2Nc2ccnc3ccccc23)nc1 [GW694077] | 0 |
